According to PubChem BioAssay (NCATS):
Results filed as inconclusive are left out. Where a call stands in place of a potency, no number is given. The source made the active and inactive calls. Calls come from the whole dose curve; as a rule, active = well fitted cell-killing curve with a large enough effect; inconclusive = small, poorly fitted or top-dose-only effect, or effect the other way; inactive = no such curve, though single readings can be large or run the other way.

Test: Quantitative High-Throughput drug screen in 47 multiple myeloma cell lines against the NCATS MIPE library collection: FR4_PLB cell viability assay (AID 1918924; note: nearly all actives have a fitted effect of over 35% in size)
Details: FR4_PLB myeloma cells viability, CellTiter-Glo ATP, 48 h; series mostly up to 45.8 µM
Description: PI: Beverly A. Mock Ph.D.
Laboratory of Cancer Biology and Genetics,
Center for Cancer Research, National Cancer Institute,
National Institute of Health, Bethesda, Maryland
Drug resistance and disease progression are common in multiple myeloma (MM) patients, underscoring the need for new therapeutic combinations. […] We hypothesized that effective combinations would reduce MYC expression and enhance p16 activity. […] These preclinical data identify potentially useful drug combinations for evaluation in drug-resistant MM and reveal potential mechanisms of combined drug sensitivity.
Described herein is the primary MIPE qHTS used to cherrypick compounds. Validated compounds were then further tested for potential synergistic activiy.
[1] Peat TJ, Gaikwad SM, Dubois W, Gyabaah-Kessie N, Zhang S, Gorjifard S, Phyo Z, Andres M, Hughitt VK, Simpson RM, Miller MA, Girvin AT, Taylor A, Williams D, D'Antonio N, Zhang Y, Rajagopalan A, Flietner E, Wilson K, Zhang X, Shinn P, Klumpp-Thomas C, McKnight C, Itkin Z, Chen L, Kazandijian D, Zhang J, Michalowski AM, Simmons JK, Keats J, Thomas CJ, Mock BA. Drug combinations identified by high-throughput screening promote cell cycle transition and upregulate Smad pathways in myeloma. Cancer Lett. 2023 Aug 1;568:216284. doi: 10.1016/j.canlet.2023.216284. Epub 2023 Jun 24. PMID: 37356470; PMCID: PMC10408729.
SEQUENCE No. (e.g., 1, 2, 3, etc.); […] (e.g., Cells, Incubation, Reagent, etc.); VALUE and DESCRIPTION.
1; Cells; 5 uL; white, solid bottom 1536-well Greiner assay plate.
2; Compounds; 23 nL; Kalypsis pin tool (Wako USA) equipped with a 1536-well pin head to transfer to the assay plates.
3; Incubation; 48 hours; 37C incubation.
4; Reagent;5uL; CellTiter Glo (Promega).
5; Detector; 425V; Luminescence; Viewlux PerkinElmer.
NOTES (numbers refer to Sequence numbers above)
1. The cell-based screening methods employed in this study were like those previously published. Briefly, the corresponding myeloma cell lines were screened in 1,536-well plates with 500 cells, 5-uL per well for inhibition of cell viability (assessed by measuring ATP levels with CellTiterGlo).
2. NCATS MIPE 4.0 library of approved and investigational drugs were added using the Kalypsis pin tool. Wells treated with DMSO only for 100% viability and media only wells for 0% viability were used as controls.
3. The assay plates were covered and incubated for 48 hours in a 37C, 5% CO2 incubator with controlled humidity.
4. After 48 hours, CellTilter-GloTM luminescent substrate mix (Promega) reagent was added to the assay plate and plates we incubated for 5 min at room temperature.
5. Signal was measured as median relative luminescence units on a ViewLux (PerkinElmer) multiplate reader.
[1] Heske CM, Davis MI, Baumgart JT, Wilson K, Gormally MV, Chen L, Zhang X, Ceribelli M, Duveau DY, Guha R, Ferrer M, Arnaldez FI, Ji J, Tran HL, Zhang Y, Mendoza A, Helman LJ, Thomas CJ. Matrix Screen Identifies Synergistic Combination of PARP Inhibitors and Nicotinamide Phosphoribosyltransferase (NAMPT) Inhibitors in Ewing Sarcoma. Clin Cancer Res. 2017 Dec 1;23(23):7301-7311. doi: 10.1158/1078-0432.CCR-17-1121. Epub 2017 Sep 12. PMID: 28899971; PMCID: PMC6636827.
Potency is the fitted concentration of half-maximal effect.

**Q.** Which Potency does the source give for CN(C)C1CCN(C(=O)c2ccc(NC(=O)Nc3nc(N4CCOCC4)nc(N4CCOCC4)n3)cc2)CC1 here?
**A.** 0.0093 µM (active)

**Q.** With NS(=O)(=O)c1ccc(NC2=CC(=O)c3ccccc3C2=O)cc1 as the compound, how does the Potency read?
**A.** 2.96 µM (active)

**Q.** With CN(C)Cc1ccc(-c2nc3cccc4c3n2CCNC4=O)cc1 as the compound, how does the Potency read?
**A.** 23.5 µM (active)

**Q.** For O=c1[nH]cnc2c1ncn2[C@H]1CC[C@@H](CO)O1, which Potency is on record?
**A.** inactive

**Q.** Which Potency does the source give for NS(=O)(=O)c1cccc2c1C(=O)c1cccc(O)c1C2=O here?
**A.** 0.935 µM (active)

**Q.** Which Potency does the source give for CC(=Cc1ccccc1)C=C1SC(=S)N(CC(=O)O)C1=O here?
**A.** inactive

**Q.** With COc1ccc2cccc(CCNC(C)=O)c2c1 as the compound, how does the Potency read?
**A.** inactive

**Q.** For Clc1ccc(C(c2ccc(Cl)cc2)n2cc[n+](CC(OCc3ccc(Cl)cc3Cl)c3ccc(Cl)cc3Cl)c2)cc1 (stereo not given), which Potency is on record?
**A.** 20.9 µM (active)

**Q.** Which Potency does the source give for COc1cc(Nc2ncc(F)c(Nc3ccc4c(n3)NC(=O)C(C)(C)O4)n2)cc(OC)c1OC here?
**A.** 20.9 µM (active)

**Q.** For CCN(CC)CCOc1ccc(C(=C(Cl)c2ccccc2)c2ccccc2)cc1, which Potency is on record?
**A.** inactive

**Q.** For Clc1ccc(-c2nc3sccn3c2C=NOCc2ccc(Cl)c(Cl)c2)cc1, which Potency is on record?
**A.** inactive

**Q.** Which Potency does the source give for CC#CCn1c(N2CCC[C@@H](N)C2)nc2c1c(=O)n(Cc1nc(C)c3ccccc3n1)c(=O)n2C here?
**A.** inactive

**Q.** For O=C1C[C@@H](c2ccc(O)cc2)Oc2cc(O)cc(O)c21, which Potency is on record?
**A.** inactive

**Q.** With CCCCCNC(=O)N1CCC(CN(Cc2ccc(Cl)cc2)Cc2ccc([N+](=O)[O-])s2)C1 (stereo not given) as the compound, how does the Potency read?
**A.** 23.5 µM (active)

**Q.** With CNC(=O)c1ccc2cc(C3(O)CCn4cncc43)ccc2c1 (stereo not given) as the compound, how does the Potency read?
**A.** inactive

**Q.** For N[C@@]1(C(=O)O)CS(=O)(=O)[C@H]2[C@H](C(=O)O)[C@H]21, which Potency is on record?
**A.** inactive

**Q.** Which Potency does the source give for C[C@H]1[C@H](NC(=O)C(=NOC(C)(C)C(=O)O)c2csc(N)n2)C(=O)N1S(=O)(=O)O here?
**A.** inactive

**Q.** With O=C(O)CCC1CCC(c2cc(F)ccc2F)(S(=O)(=O)c2ccc(Cl)cc2)CC1 (stereo not given) as the compound, how does the Potency read?
**A.** inactive

**Q.** With CC[C@H]1OC(=O)[C@H](C)[C@@H](O[C@H]2C[C@@](C)(OC)[C@@H](O)[C@H](C)O2)[C@H](C)[C@@H](O[C@@H]2O[C@H](C)C[C@H](N(C)C)[C@@H]2O)[C@](C)(O)C[C@@H](C)CN(C)[C@H](C)[C@@H](O)[C@]1(C)O as the compound, how does the Potency read?
**A.** inactive

**Q.** With Cn1cc(C=C2C(=O)Nc3cccnc32)c2ccccc21 as the compound, how does the Potency read?
**A.** inactive

**Q.** Which Potency does the source give for COc1cc2ncnc(Nc3ccc(F)c(Cl)c3)c2cc1OCCCN1CCOCC1 here?
**A.** 19.1 µM (active)

**Q.** With COc1cc2c(cc1OC)CN(CCc1ccc(NC(=O)c3cc(OC)c(OC)cc3NC(=O)c3cnc4ccccc4c3)cc1)CC2 as the compound, how does the Potency read?
**A.** inactive

**Q.** With N[C@H](CSC(c1ccccc1)(c1ccccc1)c1ccccc1)C(=O)O as the compound, how does the Potency read?
**A.** 5.26 µM (active)

**Q.** With NC[C@@H]1O[C@@H](O[C@H]2[C@@H](O)[C@H](O[C@@H]3[C@@H](O)[C@@H](N)C[C@H](N)[C@H]3O[C@H]3O[C@H](CN)[C@@H](O)[C@@H](O)[C@H]3N)O[C@H]2CO)[C@H](N)[C@@H](O)[C@@H]1O as the compound, how does the Potency read?
**A.** inactive

**Q.** For COC(=O)N[C@H](C(=O)N1CCC[C@@H]1c1ncc(-c2ccc(-c3ccc(-c4cnc([C@@H]5CCCN5C(=O)[C@@H](NC(=O)OC)C(C)C)[nH]4)cc3)cc2)[nH]1)C(C)C, which Potency is on record?
**A.** 23.5 µM (active)

**Q.** With COc1ccc(Cc2ccc(NC(N)=O)cc2)cc1-c1cccc(Cl)c1 as the compound, how does the Potency read?
**A.** inactive

**Q.** With O=c1cc(-c2ccc(O)cc2)oc2cc(O)cc(O)c12 as the compound, how does the Potency read?
**A.** 23.5 µM (active)

**Q.** Which Potency does the source give for O=C(NCc1ccccc1)c1csc(Nc2ccncn2)n1 here?
**A.** 14.8 µM (active)

**Q.** With O=C(NCc1ccncc1)C12C[C@H]3C[C@@H](C1)CC(c1ccc(Cl)cc1)(C3)C2 as the compound, how does the Potency read?
**A.** 14.8 µM (active)

**Q.** For C[C@]12CC[C@@H]3c4ccc(O)cc4C[C@@H](CCCCCCCCCS(=O)CCCC(F)(F)C(F)(F)F)[C@H]3[C@H]1CC[C@H]2O (stereo not given in full), which Potency is on record?
**A.** inactive

**Q.** For CC(=O)Nc1ccc([C@H](C)C(=O)Nc2ncc(C(C)C)s2)cc1, which Potency is on record?
**A.** 1.87 µM (active)

**Q.** Which Potency does the source give for CC1(C)Cc2c(sc(NC(=S)NC(=O)c3ccccc3)c2C(=O)O)CO1 here?
**A.** inactive

**Q.** With CCCCCCCCCCCC1=C(O)C(=O)C=C(O)C1=O as the compound, how does the Potency read?
**A.** 20.9 µM (active)

**Q.** For COc1ccc2c(Oc3ccc(NC(=O)c4c(C)n(CC(C)(C)O)n(-c5ccccc5)c4=O)cc3F)ccnc2c1, which Potency is on record?
**A.** 26.4 µM (active)

**Q.** With Nc1nc(F)nc2c1ncn2[C@@H]1O[C@H](COP(=O)(O)O)[C@@H](O)[C@H]1O as the compound, how does the Potency read?
**A.** 1.87 µM (active)

**Q.** For Cc1ccc(F)c(NC(=O)Nc2ccc(-c3cccc4[nH]nc(N)c34)cc2)c1, which Potency is on record?
**A.** 14.8 µM (active)

**Q.** Which Potency does the source give for Cc1ccn(-c2ccc(-c3ncco3)cc2)c(=O)c1-c1ccc2nc(N)ncc2c1 here?
**A.** inactive

**Q.** Which Potency does the source give for NC(=O)c1ccc2nc(-c3ccc(Oc4ccc(Cl)cc4)cc3)[nH]c2c1 here?
**A.** 0.166 µM (active)

**Q.** With Cc1nc(N)sc1-c1ccnc(Nc2ccc(N3CCOCC3)cc2)n1 as the compound, how does the Potency read?
**A.** 14.8 µM (active)

**Q.** With COc1ccc(Cc2nccc3cc(OC)c(OC)cc23)cc1OC as the compound, how does the Potency read?
**A.** inactive
